# Assay results: PMC7862700, “An all-to-all approach to the identification of sequence-specific readers for epigenetic DNA modifications on cytosine”
# How the values were obtained:
# Experiment in all cases: DAPPL (digital affinity profiling via proximity ligation, sequencing); 10 mM Tris-HCl pH 7.5, 50 mM NaCl, 1 mM DTT, 4% glycerol, room temperature, 30 min; GST-TFs on glutathione beads, 16-mer random dsDNA library, 0.1% formaldehyde crosslink after washing; high values mean tight binding
# Conditions in all cases: protein: recombinant; tags: N-terminal GST; dsDNA, one strand shown
# ETV1 = ETV1 (Homo sapiens, UniProt P50549 1-477)
# Summary of the method: (§1)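 In yeast, human transcription factors were expressed with a GST fusion, then pulled down on glutathione beads and given DNA barcodes. Pooled with a tag-only sample, they were exposed to 200 nmole of a 16-mer random double-stranded DNA library (Tris/NaCl/DTT/glycerol buffer, room temperature, 30 min), washed, crosslinked with 0.1% formaldehyde, proximity-ligated using BsaI/T4 ligase for 1 h at 37 °C, PCR-amplified and read on an Illumina NextSeq500. Each hexamer's frequency of reads for a factor, divided by the matching frequency for the tag-only sample, gives the binding signal.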
# ERF = target: T1, ERF (Homo sapiens, UniProt P50548 1-548)
# T1 sequence: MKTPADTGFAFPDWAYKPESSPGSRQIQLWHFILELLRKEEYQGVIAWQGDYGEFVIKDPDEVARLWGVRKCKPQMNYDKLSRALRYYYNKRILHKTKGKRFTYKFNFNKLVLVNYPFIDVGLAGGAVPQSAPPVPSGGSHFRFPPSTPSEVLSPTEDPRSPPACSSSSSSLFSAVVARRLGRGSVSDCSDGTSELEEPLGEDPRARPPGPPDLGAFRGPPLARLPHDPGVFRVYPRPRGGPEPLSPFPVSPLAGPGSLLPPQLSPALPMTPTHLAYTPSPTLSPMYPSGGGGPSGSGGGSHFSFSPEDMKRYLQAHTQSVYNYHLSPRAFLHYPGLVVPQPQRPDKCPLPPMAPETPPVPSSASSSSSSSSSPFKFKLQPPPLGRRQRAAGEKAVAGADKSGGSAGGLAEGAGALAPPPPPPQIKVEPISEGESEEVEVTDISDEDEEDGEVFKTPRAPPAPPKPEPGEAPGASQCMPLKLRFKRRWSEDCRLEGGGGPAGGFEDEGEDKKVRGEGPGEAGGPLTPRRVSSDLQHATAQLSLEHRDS
# Summary of the method: as §1
# ETV3L = target: T2, ETV3L (Homo sapiens, UniProt Q6ZN32 1-361)
# T2 sequence: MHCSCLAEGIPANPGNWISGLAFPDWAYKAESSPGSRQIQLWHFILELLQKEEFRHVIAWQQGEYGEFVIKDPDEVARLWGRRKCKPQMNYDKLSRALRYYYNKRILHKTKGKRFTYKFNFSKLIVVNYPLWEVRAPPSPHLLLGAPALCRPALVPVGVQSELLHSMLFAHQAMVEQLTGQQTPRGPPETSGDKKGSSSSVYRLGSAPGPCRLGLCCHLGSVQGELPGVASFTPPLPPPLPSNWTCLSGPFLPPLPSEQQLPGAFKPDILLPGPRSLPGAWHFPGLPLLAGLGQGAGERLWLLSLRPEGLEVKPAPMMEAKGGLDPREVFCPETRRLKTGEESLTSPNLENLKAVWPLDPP
# Summary of the method: as §1
# ETS2 = target: T3, ETS2 (Homo sapiens, UniProt P15036 1-469)
# T3 sequence: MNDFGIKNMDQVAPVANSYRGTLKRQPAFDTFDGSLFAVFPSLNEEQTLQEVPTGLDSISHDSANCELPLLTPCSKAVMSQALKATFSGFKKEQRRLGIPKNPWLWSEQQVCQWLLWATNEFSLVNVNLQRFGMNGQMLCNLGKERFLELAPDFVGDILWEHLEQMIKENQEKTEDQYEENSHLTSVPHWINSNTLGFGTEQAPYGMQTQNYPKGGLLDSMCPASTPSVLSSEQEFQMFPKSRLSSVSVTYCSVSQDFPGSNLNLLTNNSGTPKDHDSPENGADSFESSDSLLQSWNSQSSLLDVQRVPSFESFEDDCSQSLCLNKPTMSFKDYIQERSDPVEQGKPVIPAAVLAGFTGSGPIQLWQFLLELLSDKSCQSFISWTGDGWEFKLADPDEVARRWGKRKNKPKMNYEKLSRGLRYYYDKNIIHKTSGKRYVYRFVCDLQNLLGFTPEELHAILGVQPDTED
# Summary of the method: as §1
# SPDEF = target: T4, SPDEF (Homo sapiens, UniProt O95238 1-335)
# T4 sequence: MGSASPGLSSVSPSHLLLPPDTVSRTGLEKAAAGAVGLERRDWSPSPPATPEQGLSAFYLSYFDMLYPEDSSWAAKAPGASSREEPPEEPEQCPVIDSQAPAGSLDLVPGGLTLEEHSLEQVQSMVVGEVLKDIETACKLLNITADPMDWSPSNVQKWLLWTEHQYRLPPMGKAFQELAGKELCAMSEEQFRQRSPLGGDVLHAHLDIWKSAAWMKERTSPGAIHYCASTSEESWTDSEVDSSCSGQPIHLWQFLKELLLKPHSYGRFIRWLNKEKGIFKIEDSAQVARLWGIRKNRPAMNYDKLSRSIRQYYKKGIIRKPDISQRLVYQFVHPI
# Summary of the method: as §1
# ETV7 = target: T5, ETV7 (Homo sapiens, UniProt Q9Y603 1-341)
# T5 sequence: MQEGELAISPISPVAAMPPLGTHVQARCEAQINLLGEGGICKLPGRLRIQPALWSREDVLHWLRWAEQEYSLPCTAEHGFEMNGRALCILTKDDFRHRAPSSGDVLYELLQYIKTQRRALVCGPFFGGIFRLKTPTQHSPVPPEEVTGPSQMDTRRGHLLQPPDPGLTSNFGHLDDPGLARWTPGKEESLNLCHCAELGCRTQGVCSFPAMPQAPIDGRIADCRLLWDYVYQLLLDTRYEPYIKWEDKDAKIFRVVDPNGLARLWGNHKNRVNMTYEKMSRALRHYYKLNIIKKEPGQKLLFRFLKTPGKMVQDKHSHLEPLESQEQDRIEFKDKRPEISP
# Summary of the method: as §1
# ELF5 = target: T6, ELF5 (Homo sapiens, UniProt Q9UKW6-2 1-255)
# T6 sequence: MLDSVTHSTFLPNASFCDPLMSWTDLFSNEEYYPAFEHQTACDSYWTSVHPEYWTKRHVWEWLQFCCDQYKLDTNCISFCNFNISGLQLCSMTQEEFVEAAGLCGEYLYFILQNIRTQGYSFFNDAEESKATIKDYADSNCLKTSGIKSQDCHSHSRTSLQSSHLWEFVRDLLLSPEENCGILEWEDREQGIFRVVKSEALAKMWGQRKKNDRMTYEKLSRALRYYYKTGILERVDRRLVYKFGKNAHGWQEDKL
# Summary of the method: as §1
# ETV3 = target: T7, ETV3 (Homo sapiens, UniProt P41162-2 1-143)
# T7 sequence: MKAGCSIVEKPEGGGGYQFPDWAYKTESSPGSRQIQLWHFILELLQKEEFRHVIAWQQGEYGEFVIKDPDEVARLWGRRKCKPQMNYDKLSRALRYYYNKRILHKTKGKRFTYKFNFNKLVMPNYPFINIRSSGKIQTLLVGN
# Summary of the method: as §1
# ETV6 = ETV6 (Homo sapiens, UniProt P41212 1-452)
# Summary of the method: as §1
# Sequence of ETV6 (P41212 whole entry): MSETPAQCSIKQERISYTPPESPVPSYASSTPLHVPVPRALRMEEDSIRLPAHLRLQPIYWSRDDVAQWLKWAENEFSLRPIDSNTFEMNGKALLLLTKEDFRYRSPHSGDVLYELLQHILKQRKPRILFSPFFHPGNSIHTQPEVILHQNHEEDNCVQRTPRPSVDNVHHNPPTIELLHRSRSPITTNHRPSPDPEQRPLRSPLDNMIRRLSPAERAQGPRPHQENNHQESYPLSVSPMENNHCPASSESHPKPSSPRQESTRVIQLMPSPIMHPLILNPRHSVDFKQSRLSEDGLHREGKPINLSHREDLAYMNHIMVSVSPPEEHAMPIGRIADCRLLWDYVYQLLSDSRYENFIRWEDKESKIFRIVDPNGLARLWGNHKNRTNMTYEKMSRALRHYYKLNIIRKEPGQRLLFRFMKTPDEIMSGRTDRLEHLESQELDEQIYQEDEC
# Sequence of ETV1 (P50549 whole entry, the tested form may be a part): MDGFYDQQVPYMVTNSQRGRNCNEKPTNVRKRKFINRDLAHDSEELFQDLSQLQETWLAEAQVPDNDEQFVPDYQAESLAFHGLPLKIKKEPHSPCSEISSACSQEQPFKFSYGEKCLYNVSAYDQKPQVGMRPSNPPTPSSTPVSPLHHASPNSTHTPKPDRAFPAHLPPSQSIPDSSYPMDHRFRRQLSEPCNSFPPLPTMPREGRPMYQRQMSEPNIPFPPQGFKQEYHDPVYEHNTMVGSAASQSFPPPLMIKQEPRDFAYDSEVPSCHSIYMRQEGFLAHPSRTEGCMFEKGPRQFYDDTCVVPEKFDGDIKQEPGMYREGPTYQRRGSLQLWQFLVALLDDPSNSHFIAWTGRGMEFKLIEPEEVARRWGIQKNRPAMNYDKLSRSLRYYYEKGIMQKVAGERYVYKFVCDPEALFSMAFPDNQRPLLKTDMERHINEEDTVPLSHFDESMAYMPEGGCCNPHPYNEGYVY
sequence,measurement,setting,value
GATTAT,binding signal,ETV1,"1.06 fold enrichment (6-mer frequency, TF over GST control)"
same,binding signal,ERF,"1.06 fold enrichment (6-mer frequency, TF over GST control)"
same,binding signal,ETV3L,"1.11 fold enrichment (6-mer frequency, TF over GST control)"
same,binding signal,ETS2,"1.04 fold enrichment (6-mer frequency, TF over GST control)"
same,binding signal,SPDEF,"1.1 fold enrichment (6-mer frequency, TF over GST control)"
same,binding signal,ETV7,"1.18 fold enrichment (6-mer frequency, TF over GST control)"
same,binding signal,ELF5,"1.04 fold enrichment (6-mer frequency, TF over GST control)"
same,binding signal,ETV3,"1.04 fold enrichment (6-mer frequency, TF over GST control)"
same,binding signal,ETV6,"1.12 fold enrichment (6-mer frequency, TF over GST control)"
